Records with an inconclusive call do not appear. Values without a mark were called inactive. Calls of active or inactive are those of the source. Calls come from the whole dose curve; as a rule, active = well fitted curve in the direction sought with a large enough effect in the repeat runs; inconclusive = weak or mixed curves; inactive = no such curve, though single readings can be large; an effect the other way counts as inactive or inconclusive.

Experiment [1] concerns the target Cytochrome P450 2C19 (Homo sapiens) (UniProt P33261). Description: Cytochrome P450 Family 2 Subfamily C Member 19 (CYP2C19) small molecule antagonists: luciferase reporter qHTS assay (AID 1671197). Note: nearly all actives have a fitted effect of over 65% in size. The procedure, abridged:
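Relative luminescence units recorded 20 min after the detection reagent stopped a 1 h, 37C CYP2C19 reaction on proluciferin substrate, which was started by NADPH regeneration following 10 min room-temperature compound preincubation; ketoconazole positive control.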
In general terms: A reporter such as luciferase makes a cellular process visible.

In experiment [2] the target is Cytochrome P450 2C9 (Homo sapiens) (UniProt P11712). Briefly: Cytochrome P450 Family 2 Subfamily C Member 9 (CYP2C9) small molecule antagonists: luciferase reporter qHTS assay (AID 1671198). Note: nearly all actives have a fitted effect of over 50% in size. The procedure, abridged: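 Enzyme-substrate mix preincubated with compound 10 min at room temperature; reaction started with NADPH regeneration solution, 1 h 37C. Luminescent luciferin product read after 20 min detection reagent.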

The target in experiment [3] is Cytochrome P450 1A2 (Homo sapiens) (UniProt P05177). Description: Cytochrome P450 Family 1 Subfamily A Member 2 (CYP1A2) small molecule antagonists: luciferase reporter qHTS assay (AID 1671199). Note: nearly all actives have a fitted effect of over 50% in size. The procedure, abridged: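 Room-temperature CYP1A2 reaction with proluciferin substrate: compounds added from DMSO, 10 min preincubation, NADPH regeneration for 1 h. Luciferin detection reagent then added; luminescence recorded as RLU.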

Experiment [4] deals with Cytochrome P450 3A4 (Homo sapiens) (UniProt P08684). Description: Cytochrome P450 Family 3 Subfamily A Member 4 (CYP3A4) small molecule antagonists: luciferase reporter qHTS assay (AID 1671201). Note: nearly all actives have a fitted effect of over 50% in size. The procedure, abridged: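 Proluciferin-to-luciferin conversion by CYP3A4, NADPH-regenerated, 1 h RT; luminescence read as RLU. Ketoconazole as control.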
Experiment [5] has as its target Voltage-gated inwardly rectifying potassium channel KCNH2 (Homo sapiens) (UniProt Q12809). Briefly: Human Ether-a-go-go-Related Gene (hERG) channel small molecule antagonists: fluorescence cell-based qHTS assay (AID 1671200). Note: nearly all actives have a fitted effect of over 50% in size. The procedure, abridged: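 Kinetic two-minute fluorescence traces, sampled at 1 s, were collected following thallium stimulus of U2OS cells (1000 per well) that had been cultured overnight at 37 C and loaded with FluxOR II.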
A general note: The hERG channel carries a current that helps repolarise heart muscle cells.
Potency is the fitted concentration of half-maximal effect.

Cytochrome P450 2C19 (Homo sapiens), sequence (P33261 whole entry, looked up): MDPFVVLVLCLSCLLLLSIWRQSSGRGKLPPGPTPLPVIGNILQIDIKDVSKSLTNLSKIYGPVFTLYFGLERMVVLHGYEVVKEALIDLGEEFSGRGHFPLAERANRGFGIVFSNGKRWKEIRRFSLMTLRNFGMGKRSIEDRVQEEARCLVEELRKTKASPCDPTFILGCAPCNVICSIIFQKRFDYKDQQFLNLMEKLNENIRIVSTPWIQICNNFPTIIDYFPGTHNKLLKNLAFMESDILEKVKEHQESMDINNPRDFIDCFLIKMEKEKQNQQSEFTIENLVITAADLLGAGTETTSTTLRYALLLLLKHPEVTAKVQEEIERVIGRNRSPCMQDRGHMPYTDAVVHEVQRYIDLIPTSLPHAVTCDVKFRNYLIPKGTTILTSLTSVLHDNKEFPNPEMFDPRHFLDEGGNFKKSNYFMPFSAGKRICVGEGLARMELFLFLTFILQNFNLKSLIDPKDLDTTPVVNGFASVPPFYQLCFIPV
Voltage-gated inwardly rectifying potassium channel KCNH2 (Homo sapiens), sequence (Q12809 whole entry, looked up): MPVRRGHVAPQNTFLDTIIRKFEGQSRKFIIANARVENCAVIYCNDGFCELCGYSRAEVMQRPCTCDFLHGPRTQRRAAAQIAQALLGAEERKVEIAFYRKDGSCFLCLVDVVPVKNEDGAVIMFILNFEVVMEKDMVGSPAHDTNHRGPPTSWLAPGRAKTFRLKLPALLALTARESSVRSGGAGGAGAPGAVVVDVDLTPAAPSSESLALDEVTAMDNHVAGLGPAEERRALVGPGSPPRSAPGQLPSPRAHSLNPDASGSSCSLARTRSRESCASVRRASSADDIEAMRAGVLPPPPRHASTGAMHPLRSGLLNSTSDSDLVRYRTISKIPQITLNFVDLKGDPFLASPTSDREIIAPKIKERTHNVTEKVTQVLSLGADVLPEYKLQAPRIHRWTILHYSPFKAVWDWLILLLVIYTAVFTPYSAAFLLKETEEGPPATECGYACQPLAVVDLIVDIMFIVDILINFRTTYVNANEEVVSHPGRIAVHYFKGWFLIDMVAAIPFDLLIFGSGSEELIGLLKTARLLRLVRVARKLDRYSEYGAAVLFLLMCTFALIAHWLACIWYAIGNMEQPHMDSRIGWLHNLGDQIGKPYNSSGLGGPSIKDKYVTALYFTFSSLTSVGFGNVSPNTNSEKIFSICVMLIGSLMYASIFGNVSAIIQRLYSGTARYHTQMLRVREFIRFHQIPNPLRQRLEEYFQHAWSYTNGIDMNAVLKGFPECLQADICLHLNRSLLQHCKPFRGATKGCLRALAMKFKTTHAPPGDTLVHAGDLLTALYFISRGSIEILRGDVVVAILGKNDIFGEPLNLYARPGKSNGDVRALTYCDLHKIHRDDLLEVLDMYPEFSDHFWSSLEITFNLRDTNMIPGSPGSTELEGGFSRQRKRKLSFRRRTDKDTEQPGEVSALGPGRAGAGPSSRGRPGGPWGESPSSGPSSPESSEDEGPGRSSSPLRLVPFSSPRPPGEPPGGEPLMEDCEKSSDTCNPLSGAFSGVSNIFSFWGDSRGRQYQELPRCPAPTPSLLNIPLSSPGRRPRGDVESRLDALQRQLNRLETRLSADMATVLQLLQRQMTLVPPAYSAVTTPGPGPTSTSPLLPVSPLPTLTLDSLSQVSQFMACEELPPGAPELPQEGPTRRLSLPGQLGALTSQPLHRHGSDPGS
Cytochrome P450 2C9 (Homo sapiens), sequence (P11712 whole entry, looked up): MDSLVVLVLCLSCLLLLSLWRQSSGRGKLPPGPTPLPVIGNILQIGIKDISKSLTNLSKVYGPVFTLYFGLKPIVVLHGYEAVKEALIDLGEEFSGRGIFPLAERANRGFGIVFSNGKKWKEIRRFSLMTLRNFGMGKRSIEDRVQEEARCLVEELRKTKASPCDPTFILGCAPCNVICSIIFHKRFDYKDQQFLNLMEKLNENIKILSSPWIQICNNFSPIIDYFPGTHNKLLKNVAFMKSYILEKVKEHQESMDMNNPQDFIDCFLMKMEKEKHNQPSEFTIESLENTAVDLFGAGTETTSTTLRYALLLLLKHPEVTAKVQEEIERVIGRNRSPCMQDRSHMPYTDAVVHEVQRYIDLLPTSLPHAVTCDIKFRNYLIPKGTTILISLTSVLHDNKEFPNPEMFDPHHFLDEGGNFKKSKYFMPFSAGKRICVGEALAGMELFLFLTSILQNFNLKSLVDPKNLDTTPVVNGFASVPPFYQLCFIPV
Cytochrome P450 1A2 (Homo sapiens), sequence (P05177 whole entry, looked up): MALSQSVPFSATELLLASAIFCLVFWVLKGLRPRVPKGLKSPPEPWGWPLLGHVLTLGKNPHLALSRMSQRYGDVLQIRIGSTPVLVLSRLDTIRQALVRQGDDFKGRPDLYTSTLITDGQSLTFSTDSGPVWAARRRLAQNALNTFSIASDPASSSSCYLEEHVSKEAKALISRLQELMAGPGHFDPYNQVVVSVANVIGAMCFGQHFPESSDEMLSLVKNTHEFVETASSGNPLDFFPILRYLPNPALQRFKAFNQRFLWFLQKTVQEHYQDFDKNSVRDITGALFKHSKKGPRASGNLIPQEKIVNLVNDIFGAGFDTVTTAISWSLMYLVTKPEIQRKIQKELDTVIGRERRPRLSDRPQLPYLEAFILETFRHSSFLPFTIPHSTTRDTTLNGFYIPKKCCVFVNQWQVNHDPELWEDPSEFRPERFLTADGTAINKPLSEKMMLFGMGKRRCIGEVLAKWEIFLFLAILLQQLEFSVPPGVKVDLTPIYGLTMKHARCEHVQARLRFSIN
Cytochrome P450 3A4 (Homo sapiens), sequence (P08684 whole entry, looked up): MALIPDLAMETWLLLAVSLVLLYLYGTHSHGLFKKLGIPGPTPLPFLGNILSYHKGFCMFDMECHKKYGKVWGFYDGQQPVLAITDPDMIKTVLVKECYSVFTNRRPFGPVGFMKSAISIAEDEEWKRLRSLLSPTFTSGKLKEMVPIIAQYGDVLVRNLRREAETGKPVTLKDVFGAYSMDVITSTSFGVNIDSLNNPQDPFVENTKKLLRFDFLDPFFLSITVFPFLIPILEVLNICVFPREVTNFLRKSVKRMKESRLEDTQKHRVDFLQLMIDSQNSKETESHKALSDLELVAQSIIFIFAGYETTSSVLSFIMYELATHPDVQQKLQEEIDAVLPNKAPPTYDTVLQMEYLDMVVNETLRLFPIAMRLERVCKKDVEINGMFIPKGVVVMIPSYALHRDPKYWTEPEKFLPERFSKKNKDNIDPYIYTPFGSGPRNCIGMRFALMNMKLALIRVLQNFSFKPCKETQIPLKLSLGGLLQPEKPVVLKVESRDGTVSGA

For `S=C(S)NCCNC(=S)S`, the results for the Potency in experiment [1] and in experiment [2] were 31.2 µM (active) and 35 µM (active), respectively. Also, the Potency entry in experiment [3] and in experiment [4] was “inactive” throughout.

Take `CCCCOCCOCCOCCOCCO`: the Potency entry in experiment [1], in experiment [2], in experiment [5] and in experiment [4] was “inactive” each time.

Turning to `NC(N)=N/N=C/c1c(Cl)cccc1Cl`, the Potency entry in experiment [1], in experiment [2] and in experiment [4] was “inactive” in each case. Besides, in experiment [3], the Potency was 15.5 µM (active).

Regarding `CN(C)CC[C@@H](c1ccc(Br)cc1)c1ccccn1`, the Potency entry in experiment [1], in experiment [2], in experiment [5] and in experiment [4] was “inactive” each time. The Potency in experiment [3] was 24.5 µM (active).

For the compound `CCCCCCCC/C=C\CCCCCCCC(N)=O`, the Potency result in experiment [1], in experiment [2], in experiment [5] and in experiment [4] was “inactive” throughout. The Potency in experiment [3] is 35.6 µM (active).

In the case of `N[C@H]1C(O)O[C@H](CO)[C@H](O)[C@@H]1O` (some centres not stated), the Potency result in experiment [1], in experiment [2], in experiment [3] and in experiment [4] was “inactive” each time.

As to `CN1CCC(=C2c3ccccc3C=Cc3ccccc32)CC1`, the Potency in experiment [1] was 24.5 µM (active). The Potency entry in experiment [2], in experiment [3] and in experiment [4] was “inactive” each time.

For `COc1cc(C(C)(C)C)c(O)c(C(C)(C)C)c1`, the Potency was 35.6 µM (active) in experiment [1], 22.4 µM (active) in experiment [2], 39.9 µM (active) in experiment [3] and 35.6 µM (active) in experiment [4].

Consider `CC(O)C1CCCCC1` (configuration not stated), for which the Potency result in experiment [1], in experiment [2], in experiment [3], in experiment [5] and in experiment [4] was “inactive” each time.

On to `CN1CCC(=C2c3ccccc3CCc3sccc32)CC1`, for which the Potency in experiment [1] was 8.71 µM (active). Also, the Potency result in experiment [2], in experiment [3] and in experiment [4] was “inactive” each time.

Take `CC(=O)CC(=O)c1ccccc1`: the Potency in experiment [1] was 31.9 µM (active); in experiment [2], 35.8 µM (active); in experiment [3] it was 40.2 µM (active); in experiment [4], 63.7 µM (active).

Consider `CCN1CCC[C@H]1CNC(=O)c1c(OC)ccc(Br)c1OC`, for which the Potency entry in experiment [1], in experiment [2], in experiment [3], in experiment [5] and in experiment [4] was “inactive” throughout.

Take `CCCC(=O)OCC`: the Potency entry in experiment [1], in experiment [3] and in experiment [4] was “inactive” each time. In addition, the Potency in experiment [2] was 12.6 µM (active).

As for `O=C(O)COC(=O)Cc1ccccc1Nc1c(Cl)cccc1Cl`, the Potency entry in experiment [1], in experiment [3], in experiment [5] and in experiment [4] was “inactive” each time. In addition, the Potency in experiment [2] was 13.8 µM (active).

In the case of `CCN(CC)CCc1nc(-c2ccccc2)no1`, the Potency entry in experiment [1], in experiment [2], in experiment [5] and in experiment [4] was “inactive” each time.

Take `CCN(CC)C(C)=O`: the Potency result in experiment [1], in experiment [2], in experiment [5] and in experiment [4] was “inactive” throughout.

With `CCOC(=O)C1=NN(c2ccccc2)C(=O)C1`, the Potency entry in experiment [1], in experiment [5] and in experiment [4] was “inactive” each time. In experiment [2], the Potency is 71 µM (active).

For `C=CC(C)(CCC=C(C)C)OC(=O)c1ccccc1` (configuration not stated), the Potency in experiment [1] was 15.9 µM (active); in experiment [2], 17.8 µM (active); in experiment [3], 39.9 µM (active); in experiment [4] it was 31.7 µM (active).

For the compound `NC(N)=NN=C(/C=C/c1ccc([N+](=O)[O-])o1)/C=C/c1ccc([N+](=O)[O-])o1`, the Potency in experiment [1] is 3.89 µM (active); in experiment [2] it was 24.5 µM (active); in experiment [5] it was 2.39 µM (active).

Consider `CCCCCCCCCCCCCCCC(=O)OC/C=C(C)/C=C/C=C(C)/C=C/C1=C(C)CCCC1(C)C`, for which the Potency was 39.9 µM (active) in experiment [1] and 35.6 µM (active) in experiment [2]. In experiment [5], the Potency result is “inactive”.

Regarding `O=C(O)C1CCC(C(=O)O)CC1` (configuration not stated), the Potency result in experiment [1], in experiment [2], in experiment [3], in experiment [5] and in experiment [4] was “inactive” in each case.

As for `CCCCCCCCCCCCC(=O)O`, in experiment [1], the Potency is 71.3 µM (active). Also, the Potency result in experiment [2], in experiment [5] and in experiment [4] was “inactive” each time.

Take `CCCCc1cc2ccccc2c(OCCN(C)C)n1`: the Potency result in experiment [1], in experiment [2] and in experiment [4] was “inactive” throughout. In addition, the Potency in experiment [3] is 0.436 µM (active).

As to `O=C(CC(=O)c1ccccc1)c1ccccc1`, the Potency is 24.1 µM (active) in experiment [1], 38.2 µM (active) in experiment [2] and 3.82 µM (active) in experiment [3]. The Potency result in experiment [5] and in experiment [4] was “inactive” each time.

Turning to `CC1=CCC(C(C)C)C=C1` (configuration not stated), the Potency was 79.6 µM (active) in experiment [1], 50.2 µM (active) in experiment [2] and 25.2 µM (active) in experiment [4]. For the same compound, the Potency entry in experiment [5] is “inactive”.

Consider `CCCCOC(O)CC` (configuration not stated), for which the Potency result in experiment [1], in experiment [2], in experiment [3], in experiment [5] and in experiment [4] was “inactive” in each case.

For the compound `CC(C)NCC(O)c1cc(O)cc(O)c1` (configuration not stated), the Potency entry in experiment [1], in experiment [2], in experiment [5] and in experiment [4] was “inactive” each time.

Regarding `Cn1c(N)nc2nc[nH]c2c1=O`, the Potency entry in experiment [1], in experiment [2] and in experiment [5] was “inactive” each time.

For `CCCCCOC(=O)COc1cc(N2C(=O)C3=C(CCCC3)C2=O)c(F)cc1Cl`, the Potency in experiment [1] was 25.2 µM (active); in experiment [2], 5.64 µM (active); in experiment [3] it was 31.7 µM (active); in experiment [4] it was 6.33 µM (active).

`Cc1ccc(C)o1`: the Potency entry in experiment [1], in experiment [2], in experiment [3], in experiment [5] and in experiment [4] was “inactive” throughout.

For `CC(C(=O)O)c1ccc(C(=O)c2ccccc2)s1` (configuration not stated), the Potency was 4.9 µM (active) in experiment [1], 17.4 µM (active) in experiment [2] and 9.11 µM (active) in experiment [3]. For the same compound, the Potency entry in experiment [5] and in experiment [4] was “inactive” each time.

With `CC(C)CC=O`, the Potency in experiment [1] was 35.6 µM (active). The Potency result in experiment [3] and in experiment [5] was “inactive” in each case.

For `CN1CCC[C@@H]1c1cccnc1`, the Potency entry in experiment [1], in experiment [3] and in experiment [5] was “inactive” in each case.

`C=CC(=O)OCCOC(=O)CCC(=O)O`: the Potency result in experiment [1], in experiment [2] and in experiment [5] was “inactive” each time. Moreover, the Potency in experiment [4] is 31.7 µM (active).

As for `O=C(O)c1cccc(N(Cc2cccnc2)c2ccc(OC(F)F)c(OC(F)F)c2)c1`, the figures for the Potency in experiment [1] and in experiment [2] were 35.6 µM (active) and 25.2 µM (active), respectively. For the same compound, the Potency entry in experiment [5] and in experiment [4] was “inactive” each time.

Turning to `O=[N+]([O-])c1cccc(Cl)c1Cl`, the Potency entry in experiment [1], in experiment [2] and in experiment [4] was “inactive” in each case.

For the compound `Cc1ccc(C(C)c2ccc(C)c(C)c2)cc1C`, the Potency is 7.1 µM (active) in experiment [1] and 11.2 µM (active) in experiment [2]. Also, the Potency result in experiment [5] and in experiment [4] was “inactive” throughout.

With `CC(C)(Oc1ccc(Cl)cc1)C(=O)OCCCOC(=O)C(C)(C)Oc1ccc(Cl)cc1`, the Potency in experiment [1] was 3.47 µM (active); in experiment [2], 5.49 µM (active). For the same compound, the Potency entry in experiment [4] is “inactive”.

In the case of `Cc1ccc(O)c([C@H](CCN(C(C)C)C(C)C)c2ccccc2)c1`, in experiment [1], the Potency is 24.5 µM (active). In experiment [3], the Potency entry is “inactive”.

With `CC(=O)NCCCS(=O)(=O)O`, the Potency entry in experiment [1], in experiment [2] and in experiment [4] was “inactive” each time.

As to `N#Cc1c(F)cccc1F`, the Potency result in experiment [1], in experiment [2], in experiment [5] and in experiment [4] was “inactive” throughout.

For the compound `CCCCCCCCCCCCCCC1CO1` (configuration not stated), the Potency entry in experiment [1], in experiment [2] and in experiment [4] was “inactive” in each case.

The record behind these values is PubChem BioAssay (Tox21).
